The results in this text go back to ChEMBL document CHEMBL1157539, “Thousands of chemical starting points for antimalarial lead identification” (Nature, 2010).

What is called Inhibition is the relative decrease from the control value, in per cent.

This assay has as its system Plasmodium falciparum. Kind of assay: GSK_TCMDC: Inhibition of Plasmodium falciparum Dd2 in whole red blood cells, using parasite LDH activity as an index of growth. Test compounds present at 2uM. The class given is functional.
As to `CC(=O)Nc1ncc(C(=O)Nc2cccc(-c3ccc(-c4nc5ccccc5[nH]4)cc3)c2)s1`, the Inhibition was found to be 66%. Take `CCOc1c(OC)ccc2c1CCN(CCN1CCC(CNC(=O)c3ccc(-c4ccc(C(F)(F)F)cc4)cc3)CC1)C2`: the Inhibition worked out at 21%. In turn, `COc1ccc2nccc([C@@H](O)CN3CCC(NS(=O)(=O)c4cc5c(cc4Cl)SCC(=O)N5)CC3)c2c1.O=C(O)C(=O)O` gave an Inhibition of 0%. Turning to `O=C(COc1ccc(Cl)c(Cl)c1)NCCCCCN1CCCN(C(=O)Nc2ccc(Cl)c(Cl)c2)CC1.O=C(O)C(F)(F)F`, the Inhibition came to 7%. Then `CCc1cc2c(O)c([N+](=O)[O-])c(=O)oc2cc1OCCCCCOc1cc2oc(=O)c([N+](=O)[O-])c(O)c2cc1CC`, with 0%. `Cc1cc(N[C@@H](Cc2ccccc2)C(=O)NCCc2ccccc2)nc(NCCc2ccc(F)cc2)n1.O=C(O)C(F)(F)F` yielded an Inhibition of 89%.

In the case of `Cc1nn(-c2ccc(Cl)cc2)c2[nH]c(CN3CCN(c4cccc(Cl)c4)CC3)cc(=O)c12`, the Inhibition amounted to 98%. Compound `C=C[C@]1(C)C[C@@H](OC(=O)CNC[C@@H](O)CN2C[C@H](c3ccnc4ccc(OC)nc34)OC2=O)[C@@]2(C)[C@@H]3C(=O)CC[C@@]3(CC[C@@H]2C)[C@@H](C)[C@@H]1O` yielded an Inhibition of 82%.

`Br.CC(CON1C(N)=NC(N)=NC1(C)C)c1ccc(Cl)cc1Cl` (stereo unspecified) came in with an Inhibition of 95%. Then `CCN(CC)CCN(Cc1ccc(-c2ccc(C(F)(F)F)cc2)cc1)C(=O)Cn1c(CCc2cc(F)c(F)c(F)c2)nc(=O)c2ccccc21.O=C(O)C(O)C(O)C(=O)O`, with 70%.

In turn, `COc1ccccc1CNc1ccnc(N2CC(Oc3ccc(F)cc3)C2)n1` came in with an Inhibition of 95%.
